Measured values as given in PubChem BioAssay AID485297 (National Center for Advancing Translational Sciences (NCATS), 2010).
In all, about 320,000 compounds went through this assay and about 9,100 (2.8%) were called active. Where a call stands in place of a potency, no number is given. Another 3% or so got no clear call; they are omitted. Calls follow the shape of the dose curve; as a rule, active = well fitted activation curve with a large enough effect; inconclusive = small, poorly fitted or top-dose-only effect; inactive = no such curve, though single readings can be large or run the other way. Only a selection was taken, and actives are over-represented in it overall.

Test: qHTS Assay for Rab9 Promoter Activators; also: nearly all actives have a fitted effect of over 60% in size
Details: Huh7 Rab9 promoter-luciferase reporter, luminescence, 24 h; series mostly up to 9.22 µM
Summary of the method: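 Cell-based reporter: Huh7 stable for Rab9 promoter-driven luciferase, plated in reduced-serum medium with 10% FBS at 1500 cells/well, compound-treated 24 h at 37 °C, luminescence read after 10 min reagent.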
Potency is read from the fitted curve at half-maximal effect.

Structure (SMILES) | Potency
COc1cc2ccccc2cc1C(=O)Nc1ccccc1C | inactive
O=[N+]([O-])c1ccc2c(c1)Nc1nc3ccccc3nc1N2 | inactive
O=c1c2ccccc2ncn1/N=C/c1ccccc1 | 447 nM (active)
O=C(/C=C/c1ccccc1[N+](=O)[O-])OCC(=O)N1CCCC1 | inactive
Cc1ccccc1OCCC(=O)OCC(=O)NCCc1ccc(S(N)(=O)=O)cc1 | inactive
Fc1ccc(COc2ccc(-c3nnco3)cc2)cc1 | 3980 nM (active)
O=C(NNC(=O)c1ccc(Cl)cc1Cl)c1cccs1 | 3550 nM (active)
CCc1ccc(N(CC(=O)NCc2cccnc2)S(=O)(=O)c2ccccc2)cc1 | 3550 nM (active)
COc1ccc(Cn2c(=S)[nH]c3cc(C(=O)N4CCCCC4)ccc3c2=O)cc1 | inactive
CN1CCN(S(=O)(=O)c2ccc(NC(=S)NC(=O)C3CC3)cc2)CC1 | inactive
CCN(CC(=O)Nc1ccc(OC)cc1)C(=O)c1ccc(=O)n(Cc2ccccc2)n1 | inactive
COCCNc1nnc(SCC(=O)NNC(=O)c2ccco2)s1 | inactive
O=C(COc1ccccc1Cl)N1N=C(c2cccs2)CC1c1ccco1 (stereo not drawn) | inactive
COc1cc(OC)cc(-c2nc(=S)n3ccsc3n2)c1 | inactive
CC(C)CNS(=O)(=O)c1ccc(C(=O)Nc2ccc3c(c2)OCO3)cc1 | inactive
Cc1ccc(NC(=O)COC(=O)CN2CCCCCC2=O)c(C)c1 | inactive
Clc1ccc(Cc2nnc(-c3cccs3)o2)cc1 | inactive
CSc1nnc2ccc(-c3ccc(C)cc3)nn12 | inactive
Cc1cccc(NC(=O)CN2CCN(CC(=O)NCC3(N4CCCCC4)CCCCC3)CC2)c1C | inactive
Cc1cc(C(=O)CSc2nc(N)cc(=O)[nH]2)c(C)n1-c1cccc(F)c1 | inactive
Cc1ccc(-n2c(SCC(=O)N3CCC(C(=O)O)CC3)nc3ccccc3c2=O)cc1C | 2820 nM (active)
CCCn1nc(C(=O)NNC(=O)CCOc2ccccc2OCC)c2ccccc2c1=O | inactive

Structure (SMILES) | Potency
CCc1c(C)nc2cc(C)[nH]n2c1=O | inactive
O=C(CN1CCc2cc3c(cc2C1)OCCCO3)Nc1ccccc1 | inactive
C/C(=N\NC(=O)OC(C)(C)C)c1ccc[nH]1 | 2820 nM (active)
COc1ccc([C@H]2CC(=O)C=C(c3ccc(CO)cc3)C2)cc1 | inactive
CCN(C(=O)COC(=O)CCOc1cccc(C)c1)c1c(N)n(Cc2ccccc2)c(=O)[nH]c1=O | inactive
COc1ccc(CCNC(=O)COc2ccc3c(c2)OCO3)cc1 | inactive
COc1cc(C(=O)OCC(=O)NC23CC4CC(CC(C4)C2)C3)cc(OC)c1OC | inactive
O=C(CN1CCN(C2CCS(=O)(=O)C2)CC1)N1N=C(c2ccc(Cl)cc2)CC1c1ccco1 (stereo not drawn) | inactive
COc1ccc(C(=O)COC(=O)c2ccc([N+](=O)[O-])s2)cc1OC | inactive
CNS(=O)(=O)c1cccc(C(=O)OCCCC(=O)c2ccccc2)c1 | inactive
C[C@H](NC(=O)c1ccccc1)C(=O)OCC(=O)c1c[nH]c2ccccc12 | inactive
COc1ccc(NC(=O)CC2COc3ccccc3O2)c(OC)c1 (stereo not drawn) | inactive
CCOC(=O)[C@H]1[C@H]2COc3ccc(C)cc3[C@@H]2N2C(=O)CN(Cc3ccc(F)cc3)C(=O)[C@@]12C | inactive
CC(=O)Nc1ccc(NC(=O)C(NS(=O)(=O)c2ccc3c(c2)OCCO3)C(C)C)cc1 (stereo not drawn) | inactive
N#C/C(=C1/CCCN1)c1ccccn1 | inactive
O=C(Nc1cccc(CCc2ccccn2)c1)c1ccc(Cl)cc1 | inactive
Cc1ccc(S(=O)(=O)Nc2nc(C)cc(N/N=C/c3ccc(O)cc3)n2)cc1 | inactive
CC(=O)Nc1ccc(NC(=O)CCN2C(=O)C3CC=CCC3C2=O)cc1 (stereo not drawn) | inactive
CC(C)N(Cc1nnc(-c2ccccc2Br)o1)C(=O)c1cc(Cl)nc2ccccc12 | inactive
Cc1ccc2c(CN3CCN(S(=O)(=O)c4ccccc4C(F)(F)F)CC3)cc(=O)oc2c1 | inactive
O=C(Nc1ccc(Br)cn1)C1CCN(S(=O)(=O)c2cccs2)CC1 | inactive
C=CCn1c(C)cc(C(=O)CN2C(=O)c3ccccc3C2=O)c1C | 355 nM (active)

Structure (SMILES) | Potency
Cc1cc(C)c(CN2CCN(C(=O)Cn3ccc(NC(=O)OCc4ccccc4)nc3=O)CC2)c(C)c1 | inactive
O=C(Nc1ccccc1F)c1ccc(S(=O)(=O)N2CCCCCC2)cc1 | inactive
O=C(Nc1cccc(F)c1)NC1CCCc2ccccc21 (stereo not drawn) | inactive
COc1ccc(C2Nc3ccccc3C(=O)N2Cc2ccccc2)cc1Cn1nnc2ccccc21 (stereo not drawn) | inactive
COc1ccc(NC(=O)CSc2nnc(C3CC3)n2C)cc1S(=O)(=O)N1CCCCC1 | inactive
CC1CCN(C(NC(=O)c2ccco2)C(=O)c2ccccc2)CC1 (stereo not drawn) | inactive
Cc1nn2cc(-c3ccc(Cl)cc3)cnc2c1Br | 1120 nM (active)
COc1cc(NC(=O)c2cccs2)ccc1NC(=O)c1ccccc1Cl | inactive
Cc1cccc(C)c1OCCN1CCOCC1 | inactive
O=S(=O)(NCCCCCCNS(=O)(=O)c1c(F)cccc1F)c1ccc2c(c1)OCCO2 | inactive
COCc1c(C(=O)OCC(=O)Nc2ccc(OC(F)F)cc2)oc2ccccc12 | inactive
Cc1ccc(S(=O)(=O)N2CCN(C(=O)COC(=O)c3c(C)noc3C)CC2)c(C)c1 | inactive
COc1ccccc1-n1nnnc1SCC(=O)NC(=O)Cc1ccccc1 | inactive
COc1ccccc1CNC(=O)COC(=O)CNS(=O)(=O)c1ccc(NC(C)=O)cc1 | inactive
CC(=O)O[C@H]1c2ccccc2-c2ccccc2[C@@H]1OC(C)=O | inactive
CCn1c(SCC(=O)Nc2ccc3c(c2)OCCO3)nnc1C(C)C | inactive
Cc1cc(C)cc(NC(=O)C(OC(=O)c2ccc(O)cc2)c2ccccc2)c1 (stereo not drawn) | inactive
CCC(=O)Nc1sc(C(=O)Nc2ccccc2)c(C)c1C(=O)OC | 891 nM (active)
COC(=O)c1c(NC(C)=O)sc(C(=O)Nc2ccccc2OC)c1C | inactive
O=C(Nc1cccnc1Oc1ncnc2cc(Cl)ccc12)c1ccc(F)cc1 | inactive
O=C(CCc1ccccc1)Nc1cccc(-c2nnc(-c3ccco3)o2)c1 | inactive
Cc1ccc(C(=O)OCc2nc(N)nc(Nc3ccccc3C)n2)cc1 | inactive

Structure (SMILES) | Potency
O=C(NCCSc1ncc(-c2ccccc2)[nH]1)c1ccco1 | inactive
O=C(O[C@@H]1[C@H](Cc2ccccc2)NS(=O)(=O)[C@H]2C[C@@H]3C=C[C@]12O3)c1ccccc1Br | inactive
COc1ccc2oc(-c3cccc(NC(=O)CSc4ccc(Cl)cc4)c3)nc2c1 | 3550 nM (active)
COc1cc2c(cc1OC)C(=O)NCC(C)(C)O2 | inactive
CC1CCN(C(=O)COC(=O)CCC(=O)c2cccs2)CC1 | inactive
O=C(OCC(=O)N1CCc2ccccc21)c1ccc([N+](=O)[O-])cc1 | inactive
COc1ccc(-c2nnc(SCC(=O)c3cccs3)o2)c(OC)c1 | 1120 nM (active)
O=C(Nc1cc(-c2nc3ncccc3o2)ccc1Cl)c1ccco1 | inactive
O=C(CN1C2=NCCN2c2ccccc21)c1cccs1 | inactive
CCCNS(=O)(=O)c1ccc(CCC(=O)NCc2cccnc2)cc1 | inactive
O=C(/C=C/c1ccccc1)Nc1nnc(SCC(=O)c2ccc3ccccc3c2)s1 | inactive
COc1cc(OC)cc(C(=O)NCC(=O)N2CCCCCCC2)c1 | inactive
CCN1/C(=C/C(=S)Nc2ccccc2)Sc2ccccc21 | 2820 nM (active)
O=C(Nc1ccon1)c1nc[nH]c1C(=O)NCc1ccccc1 | inactive
c1ccc2sc(NN=C3CCCC3)nc2c1 | 631 nM (active)
CCCCCN1CC(O)=C(c2nc(-c3ccc(Cl)cc3)cs2)C1=N | inactive
Cc1cccc(NC(=S)NCCc2ccc(Cl)cc2)c1C | inactive
CCOc1cccc2cc(C(=O)OCC(=O)Nc3c(C)cccc3CC)c(=O)oc12 | inactive
O=C(Nc1ccccc1Cl)c1ccc2nsnc2c1 | 2510 nM (active)
O=C(CSc1ncnc2sccc12)N1CCN(C(=O)c2cccs2)CC1 | inactive
O=[N+]([O-])c1ccccc1SNc1ccccn1 | inactive
COc1ccccc1OCC(=O)O/N=C(\N)c1ccccn1 | 3160 nM (active)

Structure (SMILES) | Potency
CN(C(=O)COC(=O)CCCc1c[nH]c2ccccc12)c1c(N)n(Cc2ccccc2)c(=O)[nH]c1=O | inactive
CC(OC(=O)c1ccccc1NCCO)C(=O)Nc1ccnn1C(C)C (stereo not drawn) | inactive
O=C(Nc1ccc(C(F)(F)F)cc1)c1cccc(-n2cnnn2)c1 | inactive
CC(=O)Oc1ccc(-c2nc3c(C)cccc3c(=O)o2)cc1 | inactive
Cc1ccccc1NC(=O)Cc1nc(COC(=O)c2ccc(C(F)(F)F)cc2)cs1 | inactive
CCOc1ccc2cc(C#N)c(SCC(=O)OC)nc2c1 | 1580 nM (active)
CCCn1c(N)c(C(=O)CSc2nnc3n2CCCCC3)c(=O)[nH]c1=O | inactive
COc1ccccc1Nc1nnc(SC(C)C(=O)NC2CC2)s1 (stereo not drawn) | inactive
Fc1cccc(Cl)c1CSc1ccc(-c2ccco2)nn1 | 2510 nM (active)
Cc1ccc(-c2csc(NC(=O)Cn3[nH]c(=O)c4ccccc4c3=O)n2)cc1 | inactive
c1ccc(CSc2nnc(-c3ccco3)n2Cc2ccccc2)cc1 | 3550 nM (active)
COc1ccc(-c2nnc3n2CCCCC3)cc1 | inactive
COc1ccc(Cl)cc1NC(=O)COc1ccc2c(c1)OCO2 | inactive
Cc1nc2cc(NC(=O)Nc3cccc(F)c3)ccc2n1C | 89.1 nM (active)
O=C(Nc1ccc(Cl)cc1)/C(=C1\CCCN1)[N+](=O)[O-] | 2820 nM (active)
CC(C)CCNC(=O)c1ccc2c(Cl)c3c(nc2c1)CCC3 | 794 nM (active)
Cc1ccc(NC(=O)NC(=O)c2ccccc2)cc1F | 398 nM (active)
COc1cc(C(C)=O)ccc1OC(C)C(=O)Nc1ccc(S(=O)(=O)N2CCCC2)cc1 (stereo not drawn) | inactive
COc1ccccc1P(=O)(c1ccccc1)c1ccccc1NC(C)=O (stereo not drawn) | inactive
Cc1ccc(-c2nn(-c3ccccc3)cc2C(=O)NC2CCC(O)CC2)cc1 (stereo not drawn) | inactive
